This note sets out measurements from PubChem BioAssay AID504690 (Sanford-Burnham Center for Chemical Genomics, 2011).

Hit rate of the full screen: of about 350,000 compounds, about 2,700 (0.77%) were called active. Only a selection was taken, and actives are over-represented in it overall. Unmarked numbers belong to inactive results.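 The calls were made as follows: active = inhibition reaching at least a set limit at 20 µM in the primary screen (cut at about 59% in these data); inactive = the rest.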

The inhibition is the relative decrease from the control value, in per cent.

The subject of this assay is glucose-6-phosphate dehydrogenase-6-phosphogluconolactonase (Plasmodium falciparum 3D7). Put plainly: PfG6PD enzyme inhibitors, primary screen, biochemical, fluorescence intensity, uHTS (AID 504690).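 Also: 0% = DMSO wells with substrate and 100% = DMSO wells lacking glucose-6-phosphate.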 To be noted: PfGluPho enzyme, NADPH resazurin-diaphorase fluorescence; at 20 µM; active compounds read high. (In general: Resazurin is reduced to fluorescent resorufin, in cell work by metabolically active cells.)
Consider `O=C(c1cccnc1)N1CCN(S(=O)(=O)c2cccs2)CC1`, for which the inhibition was -17.9%.
As for `O=C(Nc1nc(-c2ccncc2)cs1)C1COc2ccccc2O1` (stereo unspecified), the inhibition was 82.1% (active).
For `COc1ccc2cc(-c3[nH]ncc3CNCCn3nc(C)cc3C)ccc2c1` the value was -4.25%; for `O=C(O)C1CCCCC1C(=O)N1CCN(S(=O)(=O)c2ccc(F)cc2)CC1` (stereo unspecified), -3.01%; for `COC(=O)c1sc(N2CCN(Cc3ccccc3)CC2)nc1N`, -11.2%.
For `COc1ccc(-c2nn(-c3ccccc3)cc2/C=N/Nc2ccccn2)cc1OC` the value was 70.3% (active); for `Cc1ccc(C)c(NS(=O)(=O)c2c(C)[nH]c(C)c2C(=O)N2CCCCC2)c1`, -16.2%; for `O=C(Nc1cccc(Cl)c1)c1cc(S(=O)(=O)N2CCCCC2)c[nH]1`, -8.02%.
Then `CC1(c2ccccc2)NC(=O)N(CC(=O)N2CC(=O)Nc3ccccc32)C1=O` (stereo unspecified), with 4.26%; and `COc1cccc(N2CCN(c3ccc4nnc(CCC(=O)N5CCN(C)CC5)n4n3)CC2)c1`, with 6.62%; and `O=C(O)C(=Cc1ccc([N+](=O)[O-])cc1)CCc1ccccc1`, with -27.5%.
Turning to `C=CCOc1ccc(Cl)cc1CNCCCN1CCOCC1`, the inhibition was -22.9%.
Then `COc1ccc(CC(=O)NCC(=O)N/N=C/c2cc(Br)ccc2OC)cc1`, with 99.2% (active); and `O=C(COC(=O)Cc1ccc(Cl)cc1Cl)NCc1ccco1`, with -17.6%.
For `CC(=O)Nc1ccc2c3c(ccc([N+](=O)[O-])c13)CC2` the value was 1.79%; for `O=C(Nc1ccc(N2CCN(C(=O)c3ccccc3)CC2)c(Cl)c1)c1cccnc1`, 17.8%; for `O=C(Nc1nnc(S(=O)(=O)N2CCOCC2)s1)c1cccc(Br)c1`, 103% (active).
Then `COC(=O)CCCC1=CC2=CC(=O)C(C)(OC(=O)c3cccs3)C(=O)C2=CN1c1cccc(C#N)c1` (stereo unspecified), with 31.5%; and `Cc1ccc(CSCCNC(=O)CN(c2ccc(F)cc2)S(C)(=O)=O)cc1`, with -11.7%; and `Cc1ccc(SC(C)C(=O)NCc2ccc(F)cc2)cc1` (stereo unspecified), with 0.13%.
On to `C[C@H]1CN([C@@H](C)CO)C(=O)c2cc(Br)cnc2O[C@H]1CN(C)S(=O)(=O)c1cccs1`, for which the inhibition was 9.15%.
